Measured values: ChEMBL document CHEMBL4513216, “Probing the Open Global Health Chemical Diversity Library for Multistage-Active Starting Points for Next-Generation Antimalarials” (ACS Infect Dis, 2020)
Screen size: about 69,000 compounds; about 8,600 (12%) showed an effect of 50% or more. Many of the other results were omitted from the sample, so strong results are more common in it than they were.

These compounds were tested on Plasmodium berghei (assay: Screen against P. berghei liver stage (PbLuc), transformed with Luciferase, at 10uM). Details: tested at 10 uM.
Format: functional, HepG2

| SMILES | INHIBITION [%] |
| --- | --- |
| CN(C)c1ccc(C(=O)N2CCN(CC(C)(C)O)CC2)nn1 | 21.6 |
| Cc1nc[nH]c1-c1nccn1CCN(C)S(C)(=O)=O | 8.86 |
| CSc1cc2c(cc1NC(=O)NCC(C)(C)C(N)=O)OCCO2 | 48.5 |
| CC(=O)Nc1nc(C)c(S(=O)(=O)NCCc2cccnc2)s1 | 13 |
| CN(Cc1cn(-c2ccccc2)nn1)C1CCCN(c2cccnn2)C1 (stereo not given) | -9.76 |
| O=C(CCc1cccs1)N1CCc2[nH]nc(COc3ccccc3)c2C1 | 36.7 |
| O=S1(=O)NC(c2ccnc(N3CCCC3)n2)=Nc2ccccc21 | 33.2 |
| COc1nn(C)c2c1CCCN(C(=O)c1ccccc1F)C2 | 3.25 |
| Cc1cc(C)cc(OCCN(C)Cc2cscn2)c1 | 28.1 |
| CN(C)Cc1cncc2c1CCN(Cc1cnn(C)c1)C2 | 59.8 |
| CN(Cc1ccno1)c1nc(C2CCCC2)nc2c1cnn2C | 20 |
| Cc1ncc2c(n1)CN(CC(=O)NCCOc1ccccc1)CC2 | -3.7 |
| CN1C(=O)C(c2ccccc2)CC12CCN(CCOCCO)CC2 (stereo not given) | -26.4 |
| CC(C)n1[nH]c(=O)c2c1NC(=O)CC2c1cccc2cccnc12 (stereo not given) | -62.3 |
| Cc1cc(C)c2c(c1)C(CC(=O)O)C(=O)N2 (stereo not given) | 54.8 |
| Cc1nc(CNC(=O)c2cc(Cn3ccnc3C(C)C)[nH]n2)sc1C | 37.9 |
| Cn1ccnc1CNC(=O)CCc1cccc(F)c1 | -0.35 |
| CCn1ncc2c(C(F)(F)F)cc(-c3cnn(C)c3)nc21 | 19.55 |
| Cn1cc(C2CCCN2C(=O)CCc2cnn(-c3ccccc3)c2)cn1 (stereo not given) | 5.03 |
| CCOC1CCN(C(=O)CN(C)c2cnccn2)CC1 | 26.083 |
| Cc1cccc(CN2CCC(c3csc4nccn34)CC2)n1 | 15.55 |
| CC(C)(C)c1noc(CN2CCCCC2Cn2cncn2)n1 (stereo not given) | 39.15 |
| Cc1ncsc1CN1C[C@@H]2COC[C@]2(CNC(=O)c2ccco2)C1 | 14.8 |

| SMILES | INHIBITION [%] |
| --- | --- |
| Cc1nn(C)c(C)c1-c1cncc(C2CCN(S(C)(=O)=O)CC2)n1 | 34.7 |
| Cc1nn(C)cc1C1=NS(=O)(=O)N(C)C(C(=O)Nc2ccc(Cl)cc2)=C1 | 77.7 |
| CCNc1cc2c(nn1)CCN(C(=O)c1ccc(-n3cccn3)nc1)C2 | -5.26 |
| Cc1c(C(=O)O)cnn1-c1ccc(-c2nc(C3CC3)no2)cn1 | 34 |
| COc1cc(C(=O)O)ccc1OCC(=O)NCCc1ccccc1 | 37.4 |
| CC(C)c1noc(OCc2cccc(C#N)c2)n1 | 46.1 |
| O=C(Cc1ccccn1)N1CC[C@]2(C[C@@H](Oc3ncccc3F)CO2)C1 | 35.8 |
| CC1(C)CN(C(=O)c2cc(F)cc3[nH]cnc23)CCS1 | 10.2 |
| CCCc1cc(CN(C)C2CSCCSC2)n[nH]1 | 51.1 |
| CNC(=O)c1cnc(C=Cc2ccc(O)c(OC)c2)s1 | -84.4 |
| Cc1nc2c(c(=O)[nH]1)CN(C(=O)CCC1CCCN(C)C1)C2 (stereo not given) | 48.2 |
| Cc1cnc(CN2CCC(N(C)Cc3noc(C4CC4)n3)C2)o1 (stereo not given) | 33.3 |
| c1cnc(N2CC3(CCN(Cc4ccncc4)C3)C2)nc1 | 11.3 |
| CN1CCC(CN(C)C(=O)c2cc(C3CCCN3C)ccn2)CC1 (stereo not given) | -12.9 |
| CCS(=O)(=O)CCN1CCC(N(C)Cc2noc(C(C)C)n2)C1 (stereo not given) | 21.2 |
| CCC(NC(=O)NCc1cccc(N(C)C)n1)c1nccs1 (stereo not given) | 67.4 |
| CCCC(NC(=O)NCc1cccc(N(C)C)n1)c1ccccn1 (stereo not given) | 58.5 |
| CN(C)C(=O)CN1CCC2(CC1)CC(=O)c1ccc3ccccc3c1O2 | 41.1 |
| Cc1cc(S(=O)(=O)N2CCC(S(C)(=O)=O)C2)ccc1F (stereo not given) | 6.09 |
| CNS(=O)(=O)c1ccc(CN2CCN3CCNC(=O)C3C2)cc1 (stereo not given) | 49.9 |
| CCOCc1ccccc1NC(=O)NC1CCN(CC(F)(F)F)C1 (stereo not given) | 38.3 |
| O=C(N1CCC(Oc2ccncc2)C1)C1(c2cccc(F)c2)CC1 (stereo not given) | 25.1 |
| CCc1nc(C)cc(N2CCCC(C(=O)c3ccc(OC)cc3C)C2)n1 (stereo not given) | 83.9 |

| SMILES | INHIBITION [%] |
| --- | --- |
| O=C(NC1CCN(CC2CC2)C1)c1ccc(C(=O)c2cc[nH]c2)cc1 (stereo not given) | 10.6 |
| Cc1ccc(OCCCC(=O)Nc2nonc2C)cc1C | 86.1 |
| CN1CCCCc2c1nc1c(c2N)CCC1 | 8.46 |
| Cn1ccc(CN2CC(Cc3nccc4cc[nH]c34)C2)n1 | 41.5 |
| N#Cc1ccc(CN2CCc3sccc3C2)c(F)c1 | 4.95 |
| Cc1ccc2cc(C3(O)CCN(C(=O)CSC(C)C)CC3)ccc2n1 | 81.6 |
| COc1cccc(S(=O)(=O)NC(=O)C2CC(c3ccccc3)=NO2)c1 (stereo not given) | -24.7 |
| CC(C)=CCN1C(=O)[C@@H]2CC[C@H]1CN(c1ncccn1)C2 | 12.7 |
| Cc1oc(C(=O)Nc2cccc(Cl)c2C)cc1S(N)(=O)=O | -74.6 |
| COc1ccccc1C1(CNCc2cccc(C#N)c2)CCOCC1 | 20.9 |
| O=C(c1ccc2[nH]cnc2c1)N1CCC(Oc2cccnc2)CC1 | 47.2 |
| O=C(c1ccc2nncn2c1)N1CCCC(n2ccnc2)C1 (stereo not given) | 16.9 |
| CCn1ncc2c1CCCC2NCc1cscn1 (stereo not given) | 35.4 |
| CCn1cnnc1C1CCN(C(=O)c2cc3c(s2)CCOC3)CC1 | -9.37 |
| CSCCNC(=O)C1CCC(=O)N(C2CCCC2)C1 (stereo not given) | 17.9 |
| COc1cccc(C2CC(=O)Nc3c2cnn3C(C)(C)C)c1 (stereo not given) | -38.6 |
| CCc1csc(CNC(=O)C(CC)n2cccn2)n1 (stereo not given) | 19.8 |
| CN(Cc1ccc(N2CCCCC2)cc1)Cc1noc(C(C)(C)C)n1 | 78.5 |
| c1cc(CN2CCCC2)cc(-n2ccnc2-c2ccncc2)c1 | 22.7 |
| CCCc1noc(CN2CCC(N(C)Cc3nnc(C4CC4)o3)C2)n1 (stereo not given) | -16 |
| CCC(C)Oc1ccc(CNCCNS(C)(=O)=O)cc1Cl (stereo not given) | 60.2 |
| COc1cc(Cl)cc(CN2CCCC(N3CCCC3)C2)c1OC (stereo not given) | 77.6 |
| O=C(c1cnco1)N1CCCC(Cc2nccs2)C1 (stereo not given) | 26.9 |

| SMILES | INHIBITION [%] |
| --- | --- |
| CCn1cnc(NC(=O)N2CCC(c3ccc(Cl)cc3)C2)n1 (stereo not given) | 58.2 |
| CCNC(=O)Nc1ccc(N2CCC(OC)CC2)c(C(F)(F)F)c1 | 89.6 |
| CCOC1COC2(CCN(c3cccc(C)n3)CC2)C1 (stereo not given) | 16.6 |
| N#Cc1cc(F)c(NCc2ccc(F)cc2)c(F)c1 | 51.7 |
| Cc1cc(CN(C)C(=O)C(c2ccccc2F)N(C)C)ccn1 (stereo not given) | 30 |
| CC(=O)N1CCCC(c2ccc(Br)cn2)C1 (stereo not given) | 29.2 |
| CN(C)CCNC(=O)Cn1cnc2cc(NC(=O)C3CC3)ccc21 | 4.48 |
| COc1cc(C(C)NCc2cscn2)ccc1SC(F)F (stereo not given) | 27 |
| COc1cc(N2C[C@H]3CN(CC(=O)N(C)C)C(=O)[C@H]3C2)ncn1 | 42.3 |
| Cc1cc(OCC(=O)N2CCCC(c3nccs3)C2)no1 (stereo not given) | -19.6 |
| CCCc1nc(C)cc(N2CCNC(C(=O)NCc3cccnc3)C2)n1 (stereo not given) | 59.1 |
| CNc1nnc(CCn2nc(C)c(Br)c2C)s1 | 7.38 |
| CCn1ncc2c1C(COC)CN(S(=O)(=O)N(C)C)C2 (stereo not given) | 10 |
| O=C1COC2(CCN(Cc3cccs3)CC2)CN1c1cncnc1 | 67 |
| COCc1nn(CC2CC2)c2c1CN(Cc1ccco1)CC2 | 26 |
| Cc1cccc(COC[C@]23COC[C@H]2CN(C(=O)c2ccsc2)C3)n1 | -29.9 |
| CC(=O)N1[C@H](Cn2cncn2)C[C@@H]2CN(Cc3ccccn3)CC[C@@H]21 | 34.1 |
| O=C(c1ccncc1)N1CCOC2(CCCN(c3nncs3)C2)C1 (stereo not given) | 58.4 |
| COCCCS(=O)(=O)N1CCN(Cc2cccn2C)CC1 | 51.1 |
| CS(=O)(=O)NC1CCCN(C(=O)NCc2ccccc2Cl)C1 (stereo not given) | 25.4 |
| CNC(=O)Cc1ccc(-n2ccnc2-c2cccc(C(=O)O)c2)cc1 | 15.6 |
| CN(C)Cc1cncc2c1CCN(Cc1ccoc1)C2 | 24.9 |
| CCc1nccn1-c1cncc(C2CCCN2Cc2ccccc2)n1 (stereo not given) | 45.6 |

| SMILES | INHIBITION [%] |
| --- | --- |
| CCCn1cc(-c2ccnc(NC3CCCc4ccccc43)n2)c(C)n1 (stereo not given) | 72.3 |
| CS(=O)(=O)NCCCNCc1cc(F)ccc1Br | 30.2 |
| CN(C)c1ncc(CN2CCCC(Nc3ccc4c(c3)OCCO4)C2)s1 (stereo not given) | -0.217 |
| COCC1CN(Cc2ccsc2)Cc2cnn(C)c21 (stereo not given) | -0.371 |
| Cc1nc[nH]c1CN1C[C@H]2CC[C@@H](C1)N(C(=O)CCn1cncn1)C2 | 40.2 |
| CC(=O)N1CC(C(=O)N2CCCC(Cn3ccnc3C)C2)C1 (stereo not given) | -3.7 |
| CCC(NS(=O)(=O)c1ccc(C(=O)NC2CC2)cc1)c1cnn(C)c1 (stereo not given) | -10.1 |
| COCC1CN(Cc2ccoc2)Cc2cn(C)nc21 (stereo not given) | 7.24 |
| COc1cc(CNCC(O)c2ccc(C)cc2)cc2c1OCCO2 (stereo not given) | 21.8 |
| CCc1ccc2c(C3CN(CC4CCC4)C3)ncn2c1 | 27.5 |
| O=C1NCCN(C(=O)CN2CCOC2=O)C1c1cccc(F)c1 (stereo not given) | 32 |
| CCn1cc(CN(C)S(=O)(=O)c2ccc(C(C)C)cc2)cn1 | 26.7 |
| Cc1nc2sccn2c1C(=O)N1CCn2nc(C(=O)NC3CC3)cc2C1 | 25.5 |
| CSCC(=O)N1CCOC(c2nc(C)n[nH]2)C1 (stereo not given) | 36.8 |
| CN1[C@H](CN2CCCC2)C[C@@H]2CN(C(=O)c3cccn3C)CC[C@@H]21 | 14.1 |
| Cn1cc(NS(=O)(=O)c2ccc(OC(F)(F)F)cc2)ccc1=O | 84.6 |
| O=C(NCCCn1ccnc1)N1CCN(c2cccs2)CC1 | 12.2 |
| COC(=O)CNC(=O)CSCc1nc(O)c2c(C)c(C)sc2n1 | 22.1 |
| O=C(COCc1ccccc1)N1CCCC(OCc2cccnc2)C1 (stereo not given) | 0.348 |
| Cc1cc(NC(=O)CCn2nc(C)c3ccccc32)n(C(C)C)n1 | 59 |
| Cc1cc(C)c(CNC(=O)N2CCN(c3nccs3)CC2)c(=O)[nH]1 | -5.6 |
| c1cnc(N2CCO[C@H]3[C@H](OCC4CCOCC4)CC[C@@H]32)nc1 | 21.6 |
| CC(C)N(C)Cc1cn2c(n1)CN(C(=O)Cc1ccccc1)CC2 | 72.3 |
